Laboratory results from PubChem BioAssay (EPA / NIEHS).
Several values for one entry are separate records, joined by “and”; a condition that tells them apart may be missing. Identical values can stand only once. Results filed as inconclusive are left out. The source holds several records for some structures; these can differ, active in one and inactive in another. Activity calls are given as the source filed them. How the source made its calls, unless noted: active means hit-call score of the fitted dose curve at least 0.9, where 1 is the maximum; inactive means score below 0.9.

Columns and labels:
[1] = CCTE_Shafer_MEA_acute_LDH: CCTE's Lactate Dehydrogenase Assay for Cytotoxicity in the Neural Acute Assay, Shafer Lab (AID 2284086; active means hit-call score of the fitted dose curve at least 0.9, where 1 is the maximum;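 further: active means LDH release rises above DMSO vehicle level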)
Procedure, shortened: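 Medium from rat cortical neuron MEA cultures sampled right after the 40 min compound-exposure recording; released LDH measured by absorbance at 490 nm. Analyzed as signal gain relative to DMSO.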

[2] = CCTE_Shafer_MEA_dev_mutual_information_norm: CCTE's Neural Network Formation Assay for Mutual Information Normalization, Shafer Lab (AID 2284091);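 on AC50: mutual information between electrodes summarised as area under curve across four recording days; potency is for a decrease in mutual information relative to DMSO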
Procedure, shortened: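 Primary rat cortical neurons on PEI-coated 48-well MEA plates, 1.5 x 10^5 cells/well, exposed from day 0 through day 12 with re-dosing at DIV 5 and 9. Mutual information between electrodes recorded days 5, 7, 9, 12; trapezoidal AUC, loss-of-signal fit versus DMSO.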

[3] = CCTE_Shafer_MEA_dev_correlation_coefficient_mean: CCTE's Neural Network Formation Assay for Mean Correlation Coefficient, Shafer Lab (AID 2284093);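 on AC50: well mean pairwise spike train correlation integrated as AUC over recording days 5 to 12; potency fitted for loss of correlation relative to DMSO vehicle wells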
Procedure, shortened: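 Primary rat cortical neurons on PEI-coated 48-well MEA plates (16 electrodes/well) were exposed from plating day 0 through DIV12, with compound renewed at DIV5 and 9. Pairwise spike correlations were averaged per well; trapezoidal AUC across DIV5, 7, 9, 12.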

[4] = UKN2_HCS_IMR90_neural_migration: University of Konstanz (UKN) Leist Lab Neural Crest Cell Migration Assay in human induced IMR90 Pluripotent Stem Cells (UKN2) (AID 2284204); conditions: actives raise or lower the signal
Procedure, shortened: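 iPSC-derived IMR90 neural crest cells seeded around stoppers on PLO/laminin/fibronectin; migration started in N2-S medium with EGF/FGF, compounds added after 24 h for 24 h. Migration into cell-free area imaged after calcein-AM/Hoechst staining; bidirectional fit versus DMSO.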

[5] = IUF_NPC1b_proliferation_BrdU_72hr: Leibniz Research Institute for Environmental Medicine (IUF) 72-hour Neural Progenitor Cell Bromodeoxyuridine (BrdU) Proliferation Assay (NPC1b) (AID 2284207)
Procedure, shortened: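 BrdU luminescence ELISA quantified DNA synthesis over the last 16 h of a 72 h exposure, fitted against DMSO. Primary hNPC spheres from gestational week 16-19 cortex grown with EGF/FGF at 37C, pH 7.2-7.6.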

[6] = IUF_NPC1a_proliferation_area_72hr: Leibniz Research Institute for Environmental Medicine (IUF) 72-hour Neural Progenitor Cell Proliferation Area Assay (NPC1a) (AID 2284208)
Procedure, shortened: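 Measured in 3D suspension: each well held one primary hNPC sphere grown with EGF and FGF at pH 7.2-7.6. Compound stayed on for 72 h, then area was imaged; spheres lacking growth factors defined reduced proliferation.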

[7] = IUF_NPC1_viability_72hr: Viability Assessment at 72 hours in the Leibniz Research Institute for Environmental Medicine (IUF) Neural Progenitor Cell Proliferation Assay (NPC1) (AID 2284209)
Procedure, shortened: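 Single spheres (0.25-0.35 mm) of human fetal cortex-derived neural progenitor cells were grown in proliferation medium with EGF and FGF at 37C and 5% CO2. They were exposed for 72 h without renewal, and viability was read by alamar blue resorufin fluorescence.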

[8] = CCTE_Mundy_HCI_Cortical_Synap_Neur_Matur_NeuriteSpotCountPerNeuriteLength: CCTE's Synaptogenesis and Neurite Maturation Assay in rat cortical cells for Neurite Spot Count per Neurite Length, Mundy Lab (AID 2284210)
Procedure, shortened: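 Rat primary cortical cultures, AraC added at DIV 5 to suppress glia; chemical exposure from DIV 7 to DIV 12. Fixed cells stained for MAP2 and synaptophysin plus Hoechst; synaptophysin puncta per neurite length quantified by high-content imaging, relative to DMSO.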

[9] = CCTE_Mundy_HCI_Cortical_Synap_Neur_Matur_BPCount: CCTE's Synaptogenesis and Neurite Maturation Assay in rat cortical cells for Branch Point Count, Mundy Lab (AID 2284211)
Procedure, shortened: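 Rat primary cortical cultures, AraC added DIV 5; chemicals dosed DIV 7 through DIV 12. Fixed cells stained for MAP2, synaptophysin and Hoechst; neurite branch points counted by automated high-content imaging, fitted relative to DMSO.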

[10] = UKN4_HCS_LUHMES_neurite_outgrowth: University of Konstanz (UKN) Leist Lab Neurite Outgrowth Assay in human LUHMES cells (UKN4) (AID 2284206); conditions: actives raise or lower the signal
Procedure, shortened: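 Human LUHMES neuronal precursors, differentiated 2 days then replated without cAMP and GDNF, exposed to compounds for 24 h. Neurite area imaged by high-content microscopy after calcein-AM live staining; Hoechst H-33342 for viability; bidirectional fit versus DMSO.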

Cc1ccc(-c2c(Cl)nc(C#N)n2S(=O)(=O)N(C)C)cc1
outcome [1]: inactive
AC50 [2]: 15.2 µM (active)
AC50 [3]: 27.9 µM (active)
outcome [4]: inactive
AC50 [5]: 74.2 µM (active)
AC50 [6]: 74.1 µM (active)
AC50 [7]: 83 µM (active)
AC50 [8]: 73.3 µM (active)
AC50 [9]: 71.1 µM (active)

N#CC(CCc1ccc(Cl)cc1)(Cn1cncn1)c1ccccc1 (stereo not drawn)
outcome [1]: inactive

COP(N)(=O)SC (stereo not drawn)
outcome [1]: inactive
outcome [2]: inactive
outcome [3]: inactive
outcome [5]: inactive
outcome [6]: inactive
outcome [7]: inactive
outcome [8]: inactive
AC50 [9]: 0.0258 µM (active)
outcome [9]: inactive

Cc1c(F)c(F)c(COC(=O)C2C(/C=C(\Cl)C(F)(F)F)C2(C)C)c(F)c1F (stereo not drawn)
AC50 [2]: 0.302 µM (active)
AC50 [3]: 0.61 µM (active)

CCOC(=O)CC(SP(=S)(OC)OC)C(=O)OCC (stereo not drawn)
AC50 [2]: 7.87 µM (active) and 3.88 µM (active)
AC50 [3]: 12.7 µM (active) and 22.6 µM (active)
outcome [5]: inactive
outcome [6]: inactive
outcome [7]: inactive
outcome [8]: inactive
AC50 [9]: 50 µM (active)
outcome [9]: inactive

CC(C)Oc1cc(-n2nc(C(C)(C)C)oc2=O)c(Cl)cc1Cl
outcome [1]: inactive

COC(=O)C(C)Oc1ccc(Oc2ccc(Cl)cc2Cl)cc1 (stereo not drawn)
outcome [1]: inactive

CCNc1nc(Cl)nc(NC(C)C)n1
outcome [2]: inactive
outcome [3]: inactive

N#Cc1nn(-c2c(Cl)cc(C(F)(F)F)cc2Cl)c(N)c1S(=O)C(F)(F)F (stereo not drawn)
outcome [1]: inactive
outcome [2]: inactive
outcome [3]: inactive
AC50 [4]: 21.3 µM (active)
AC50 [10]: 16.1 µM (active)
outcome [5]: inactive
outcome [6]: inactive
outcome [7]: inactive
AC50 [8]: 15 µM (active)
outcome [9]: inactive

COc1ccc(C(c2ccc(OC)cc2)C(Cl)(Cl)Cl)cc1
AC50 [2]: 1.97 µM (active)
AC50 [3]: 2.95 µM (active)

CCCN(CCC)c1c([N+](=O)[O-])cc(S(N)(=O)=O)cc1[N+](=O)[O-]
outcome [1]: inactive

C=CCC1=C(C)C(OC(=O)C2C(C=C(C)C)C2(C)C)CC1=O (stereo not drawn)
outcome [1]: inactive
AC50 [2]: 0.917 µM (active)
outcome [2]: inactive
AC50 [3]: 4.1 µM (active)
outcome [3]: inactive
AC50 [10]: 9.08 µM (active)
outcome [8]: inactive
outcome [9]: inactive

CCCCOC(=O)c1ccccc1C(=O)OCCCC
outcome [2]: inactive
outcome [3]: inactive
outcome [4]: inactive
outcome [5]: inactive
outcome [6]: inactive
outcome [7]: inactive
AC50 [8]: 84.1 µM (active)
AC50 [9]: 50 µM (active)

CCCC1COC(Cn2cncn2)(c2ccc(Cl)cc2Cl)O1 (stereo not drawn)
outcome [1]: inactive

CO/C=C(/C(=O)OC)c1ccccc1Oc1cc(Oc2ccccc2C#N)ncn1
outcome [1]: inactive
AC50 [2]: 1.11 µM (active) and 985 nM (active)
AC50 [3]: 1.57 µM (active) and 574 nM (active)
outcome [4]: inactive
outcome [5]: inactive
AC50 [6]: 60.2 µM (active)
outcome [7]: inactive
AC50 [8]: 5.11 µM (active)
AC50 [9]: 3.25 µM (active)

CC(Oc1ccc(Cl)cc1Cl)C(=O)O (stereo not drawn)
outcome [1]: inactive

COC(=O)N(OC)c1ccccc1COc1ccn(-c2ccc(Cl)cc2)n1
outcome [1]: inactive
AC50 [2]: 57.3 nM (active) and 9.62 nM (active)
AC50 [3]: 161 nM (active) and 10.2 nM (active)
AC50 [4]: 29.2 µM (active)
AC50 [5]: 4.1 µM (active)
AC50 [6]: 1.44 µM (active)
AC50 [7]: 7.52 µM (active)
AC50 [8]: 0.0823 µM (active)
AC50 [9]: 0.0563 µM (active)

CC1COC(Cn2cncn2)(c2ccc(Oc3ccc(Cl)cc3)cc2Cl)O1 (stereo not drawn)
outcome [1]: inactive

CS/C(C)=N/OC(=O)N(C)SN(C)C(=O)O/N=C(\C)SC
outcome [1]: inactive

Fc1ccc(Oc2ccnc3cc(Cl)cc(Cl)c23)cc1
outcome [1]: inactive

CCOP(=S)(OCC)SCn1c(=O)oc2cc(Cl)ccc21
outcome [1]: inactive

CCCCNC(=O)n1c(NC(=O)OC)nc2ccccc21
outcome [2]: inactive
AC50 [3]: 15 µM (active)
AC50 [4]: 10 µM (active)
AC50 [10]: 7.73 µM (active)
outcome [8]: inactive
AC50 [9]: 15 µM (active)

C=CCC1=C(C)[C@@H](OC(=O)[C@@H]2[C@@H](C=C(C)C)C2(C)C)CC1=O
outcome [1]: inactive
AC50 [2]: 2.61 µM (active)
AC50 [8]: 20.5 µM (active)
AC50 [9]: 26.6 µM (active)

COP(=S)(OC)Oc1nc(Cl)c(Cl)cc1Cl
outcome [1]: inactive
outcome [2]: inactive
outcome [3]: inactive
outcome [5]: inactive
outcome [6]: inactive
outcome [7]: inactive
AC50 [9]: 24.8 µM (active)

C#CCOS(=O)OC1CCCCC1Oc1ccc(C(C)(C)C)cc1 (stereo not drawn)
outcome [1]: inactive

CN(C)C(=S)SSC(=S)N(C)C
AC50 [2]: 0.00669 µM (active)
AC50 [3]: 0.00907 µM (active)
AC50 [4]: 1.72 µM (active)
AC50 [5]: 50.1 µM (active)
AC50 [6]: 67.2 µM (active)
AC50 [7]: 74.6 µM (active)
AC50 [8]: 0.0765 µM (active)
AC50 [9]: 0.0767 µM (active)

O=C(O)c1nc(Cl)ccc1Cl
outcome [1]: inactive

CNC(=O)ON=CC(C)(C)SC
outcome [2]: inactive
outcome [3]: inactive
outcome [5]: inactive
outcome [6]: inactive
outcome [7]: inactive
outcome [8]: inactive
outcome [9]: inactive

CC(C)(C)c1ccc(CSc2cnn(C(C)(C)C)c(=O)c2Cl)cc1
outcome [1]: inactive
AC50 [2]: 0.00153 µM (active)
AC50 [3]: 0.00177 µM (active)
outcome [4]: inactive
AC50 [5]: 0.0138 µM (active)
AC50 [6]: 0.0126 µM (active)
outcome [7]: inactive
AC50 [8]: 0.000994 µM (active)
AC50 [9]: 0.000559 µM (active)

C=CC1(C)OC(=O)N(c2cc(Cl)cc(Cl)c2)C1=O (stereo not drawn)
outcome [2]: inactive
AC50 [3]: 50 µM (active)
outcome [4]: inactive
outcome [5]: inactive
outcome [6]: inactive
outcome [7]: inactive
outcome [8]: inactive
outcome [9]: inactive

CCCCC(CC)COC(=O)c1ccccc1C(=O)OCC(CC)CCCC (stereo not drawn)
AC50 [2]: 1.59 µM (active) and 2.77 µM (active)
outcome [2]: inactive
AC50 [3]: 5.5 µM (active) and 7.56 µM (active)
outcome [3]: inactive
outcome [4]: inactive
outcome [5]: inactive
outcome [6]: inactive
outcome [7]: inactive
AC50 [8]: 8.06 µM (active) and 7.58 µM (active)
AC50 [9]: 3.03 µM (active)

CCOc1cc(Oc2ccc(C(F)(F)F)cc2Cl)ccc1[N+](=O)[O-]
AC50 [2]: 4.49 µM (active)
AC50 [3]: 6.5 µM (active)
outcome [4]: inactive
outcome [5]: inactive
outcome [6]: inactive
outcome [7]: inactive
AC50 [8]: 14.3 µM (active)
AC50 [9]: 14.8 µM (active)

CCCCNC(=O)OCC#CI
outcome [1]: inactive
AC50 [2]: 1.81 µM (active) and 1.09 µM (active)
AC50 [3]: 3.8 µM (active) and 1.05 µM (active)
